The record followed here is PubChem BioAssay (NCATS).

This assay is described as follows: High-throughput drug toxicity screening in the BPDCN cell line Cal-1 (AID 1224825). As to conditions: Cal-1 BPDCN cell viability, qHTS; at 45.8 µM (top of the series) unless noted. An excerpt: Blastic plasmacytoid dendritic cell neoplasm (BPDCN) is a rare, aggressive and largely incurable hematologic malignancy originating from plasmacytoid dendritic cells (pDCs). Although an initial response to chemotherapy is common, BPDCN prognosis is extremely poor and most patients relapse with drug-resistant disease leading to a median overall survival of ~1 year after diagnosis. To explore novel potential therapeutic strategies in BPDCN, we performed a high-throughput drug toxicity screening in BPDCN cell liens, using of a library of 1,912 small molecules, enriched for compounds that are either approved or in early stages of development for cancer therapy.
A total of 500 exponentially growing Cal-1 cells were seeded per well in 5 uL of media (RPMI + Glutamine, without phenol red plus10% FBS and 1X Pen/Strep) into 1536-well solid white high base tissue culture treated Greiner One Bio Plates (789173-F), using a multidrop combi dispenser and a small sterile cassette. Compounds and controls totaling 23nL per well (negative control DMSO and positive control 9.2 uM Bortezomib-final) were immediately added to the plates using a 1536 head pin tool from Kalypsys. The plates were then covered with stainless steel gasket lids from Kalypsys and incubated for 48 hours at 37C under 95% relative humidity with 5% CO2. After 48 hours, the plates were removed and allowed to reach room temperature before 3 uL of Cell Titer Glo reagent (Promega) were added using an Aurora Flying Reagent Dispenser Bioraptor. The plates were then spun at 1000 rpms to remove bubbles and incubated for 15 minutes at room temperature before reading on a ViewLux using a luminescent filter with a 10 second exposure. The relative luciferase units were used to calculated percent activity using DMSO as 100% and Bortezomib as 0%.
For `CC(=O)O[C@@]12CO[C@H]1C[C@H](O)[C@@]1(C)C(=O)[C@H](O)C3=C(C)[C@@H](OC(=O)C(O)[C@@H](NC(=O)OC(C)(C)C)c4ccccc4)C[C@@](O)([C@@H](OC(=O)c4ccccc4)[C@@H]21)C3(C)C` (stereo not given in full), the viability (% of control) was found to be 8.89%. Consider `Cc1cnc(NC(=O)Nc2cc(Br)c(C)cc2OC[C@@H]2CNCCO2)cn1`, for which the viability (% of control) stood at 7.84%.

Take `NC[C@H]1O[C@H](O[C@H]2[C@@H](O)[C@@H](O[C@H]3O[C@H](CO)[C@@H](O)[C@H](N)[C@@H]3O)[C@H](N)C[C@@H]2N)[C@H](N)C[C@H]1O`: the viability (% of control) worked out at 123%. To `CN(C)CC(=O)N1CCC(c2ccc(NC(=O)c3ncc(C#N)[nH]3)c(C3=CCCCC3)c2)CC1` belongs 28.6%. Consider `C[C@H](NC(=O)[C@@H](O)c1cc(F)cc(F)c1)C(=O)N[C@@H]1C(=O)N(C)c2ccccc2-c2ccccc21`, for which the viability (% of control) amounted to 103%. Then `Oc1cc2c(cc1O)C1c3ccc(O)c(O)c3OCC1(O)C2` (stereo not given), with 105%; and `CC(C)OC(=O)[C@H](C)N[P@](=O)(OC[C@H]1O[C@@H](n2ccc(=O)[nH]c2=O)[C@](C)(F)[C@H]1O)Oc1ccccc1`, with 88.9%.

Turning to `OCCNC1CCCc2c1[nH]c1ccc(-c3ccccc3)cc21` (stereo not given), the viability (% of control) is 0.798%. On to `COc1ccc(C[C@@H](C)[C@@H](C)Cc2ccc(OC)c(OC)c2)cc1OC`, for which the viability (% of control) amounted to 8.52%.

As to `c1cc(CN2CCCNCCNCCCNCC2)ccc1CN1CCCNCCNCCCNCC1`, the viability (% of control) was 120%. With `Cc1ccc(O)c(C(CCN(C(C)C)C(C)C)c2ccccc2)c1` (stereo not given), the viability (% of control) turned out to be 103%. On to `O=C(O)[C@H](CC(=O)N1C[C@@H]2CCCC[C@H]2C1)Cc1ccccc1`, for which the viability (% of control) is 89.5%. To `CC(C)(O)Cn1c(NC(=O)c2ccc(-c3cn[nH]c3)s2)nc2cc(CN3CCOCC3)ccc21` belongs 3.65%. Regarding `COc1ccc(Nc2cc(-c3cnc(N)nc3)nc(N3CCOCC3)n2)cn1`, the viability (% of control) was found to be 25.7%. To `COc1ccnc2[nH]cc(C(=O)C(=O)N3CCN(C(=O)c4ccccc4)C[C@@H]3C)c12` belongs 119%. With `C[C@](Cc1c[nH]c2ccccc12)(NC(=O)OC1C2CC3CC(C2)CC1C3)C(=O)NC[C@H](NC(=O)CCC(=O)O)c1ccccc1` (stereo not given in full), the viability (% of control) was found to be 4.7%.

`C=CC(=O)Nc1cc(NC(=O)c2ccc(C)c(NC(=O)c3ccno3)c2)cc(C(F)(F)F)c1`: the viability (% of control) is 3.59%. For the molecule `CC(=O)N[C@H]1[C@@H]([C@H](O)[C@H](O)CO)OC(C(=O)O)=C[C@@H]1N=C(N)N`, the viability (% of control) was 124%. To `Oc1ccc([C@@H]2Oc3ccc(O)cc3[C@@H]3CCC[C@@H]32)cc1` belongs 14.4%; to `O=C(NC1CC1)c1cccc(-c2ccc3c(NC(=O)C4CC4)n[nH]c3c2)c1`, 17.8%; to `COc1ccc(C=Cc2cc(OC)c(OC)c(OC)c2)cc1NC(=O)[C@H](N)CO`, 7.97%. As for `CC(=O)OC[C@@H]1O[C@@H](n2ccc(=O)[nH]c2=O)[C@H](OC(C)=O)[C@H]1OC(C)=O`, the viability (% of control) came out at 104%.

With `Cc1nc(NC(=O)N2CCC[C@@H]2C(N)=O)sc1-c1ccnc(C(C)(C)C(F)(F)F)c1`, the viability (% of control) was 65.8%. Then `OC[C@H]1OC(O)C[C@@H](O)[C@H]1O` (stereo not given in full), with 115%; and `N#CC(=Cc1ccc(O)c(O)c1)C(=O)NCc1ccccc1`, with 45.8%. Then `CON=C(C(=O)N[C@@H]1C(=O)N2C(C(=O)O)=C(Cn3ccc(=N)n3CCO)CS[C@H]12)c1csc(N)n1`, with 95.7%. Turning to `COc1ccc(CCC(=O)c2c(O)cc(O[C@@H]3O[C@H](CO)[C@@H](O)[C@H](O)[C@@H]3O[C@@H]3O[C@@H](C)[C@H](O)[C@@H](O)[C@@H]3O)cc2O)cc1O`, the viability (% of control) worked out at 106%. Then `C[C@]12CC[C@@H]3c4ccc(O)cc4CC[C@H]3[C@H]1CC[C@H]2O`, with 12.5%. To `Nc1ccn(C[C@@H](CO)OCP(=O)(O)O)c(=O)n1` belongs 98.1% [at 23.2 µM]; to `COc1cc([C@@H]2c3cc4c(cc3[C@@H](O[C@@H]3O[C@@H]5CO[C@@H](c6cccs6)O[C@@H]5[C@H](O)[C@@H]3O)[C@H]3COC(=O)[C@H]23)OCO4)cc(OC)c1O`, 5.23%. Then `C[C@@]12C(=O)OC(=O)[C@@]1(C)C1CCC2O1`, with 3.87%.

For the molecule `C[C@@]12C[C@@]3(O)O[C@@H](O1)[C@]1(COC(=O)c4ccccc4)[C@@H]3C[C@@]12O[C@@H]1O[C@H](CO)[C@@H](O)[C@H](O)[C@@H]1O`, the viability (% of control) is 109%.

For the molecule `CC1(C)CC(O)CC(C)(C)N1[O]`, the viability (% of control) was 102%. To `Cc1cn([C@@H]2O[C@H](CO)[C@@H](O)[C@H]2F)c(=O)[nH]c1=O` belongs 72.5%; to `Cc1cnc(Nc2ccc(CN3CCOCC3)cc2)nc1Nc1cccc(S(=O)(=O)NC(C)(C)C)c1`, 3.36%. In the case of `O=C(C=CC#Cc1cccc(NS(=O)(=O)c2ccccc2)c1)NO`, the viability (% of control) was 3.48%. To `CC(C)[C@H](CO)Nc1nc(Nc2cccc(Cl)c2)c2ncn(C(C)C)c2n1` belongs 1.87%; to `Cc1ccc2nc(NCCN)c3ncc(C)n3c2c1`, 3.39%; to `CCn1c(=O)c2c(nc(C=Cc3ccc(OC)c(OC)c3)n2C)n(CC)c1=O`, 99.5%. With `COc1cc(C)c(Sc2cnc(NC(=O)c3ccc(CNC(C)C(C)(C)C)cc3)s2)cc1C(=O)N1CCN(C(C)=O)CC1` (stereo not given), the viability (% of control) amounted to 3.38%.
